RGS4 inh – human RGS4 inhibition; Transcreener GDP fluorescence polarization, RGS4-accelerated GTP hydrolysis; Potency, µM (highest dose often 114 µM), for inactives: at the top dose activity change, negative = inhibition, most hits filed as inhibitors; 390,000 tested, 0.039% active; also: potency is read from the fitted curve at half-maximal effect; % is scaled to controls: 0 for no effect and ±100 for the full control effect; nearly all actives have a fitted effect of over 75% in size
Target sequence (P49798 whole entry, looked up): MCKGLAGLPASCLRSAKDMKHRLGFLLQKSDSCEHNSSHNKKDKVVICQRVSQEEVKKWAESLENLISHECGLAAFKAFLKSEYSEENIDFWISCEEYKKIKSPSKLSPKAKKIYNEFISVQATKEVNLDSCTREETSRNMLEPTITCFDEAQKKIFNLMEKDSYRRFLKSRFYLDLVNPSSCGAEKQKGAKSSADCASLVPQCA
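MLSMR compounds (23 nl, pin-transferred) preincubated 10 min at room temperature with a 500nM (2x) first reagent, then RGS4 at 900nM (2x) plus Transcreener GDP mix added; fluorescence polarization (620/688 nm) read before and after 90 min at 30 °C.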
Mito fusion act – blocks mitochondrial division or promotes mitochondrial fusion | S. cerevisiae fusion-defective mutant growth rescue, CellTiterGlo 48 h | Potency, µM (series often up to 46.1 µM), without a hit: at the top dose growth rescue (activation), usual class: activators | 320,000 tested, 0.23% active; also: potency is read from the fitted curve at half-maximal effect; % of control where 0% means no effect; nearly all actives have a fitted effect of over 45% in size
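Read-out: ATP-based luminescence (CellTiterGlo, 10 min ambient) reporting growth of fusion-defective ts yeast after 48 hours at 37C on glycerol/ethanol YPEG medium in the presence of compound.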
mIDH1 inhibitor – blocks human mutant IDH1 R132H enzyme; O75874; IDH1-R132H enzyme, NADPH consumption, diaphorase/resazurin fluorescence; Potency, µM (titrated, usually from 76.6 µM), without a hit: at the top dose activity change, negative = inhibition, hits mostly inhibitors; 390,000 tested, 0.093% active; AID 602179; also: potency is read from the fitted curve at half-maximal effect; % is scaled to controls: 0 for no effect and ±100 for the full control effect; nearly all actives have a fitted effect of over 65% in size
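IDH1-R132H (0.5 ug/mL) preincubated 30 min with compound, then NADPH (0.016 mM) and alpha-KG (2 mM) added; 80 min at RT, pH 7.5. Remaining NADPH coupled via diaphorase/resazurin to fluorescence (540/590 nm); concentration-response curves normalized to no-enzyme control.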
LDHA block – LDHA (human) enzyme inhibition; P00338; purified LDHA, NADH/diaphorase-resazurin fluorescence; active compounds read low; 480,000 tested, 0.15% active; activity change, % (values are at about 110 or 230 µM); in the data active = activity change below about -30%; inconclusive = mostly about -25% to -30%;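 also: plate controls were DMSO wells for no effect and wells without enzyme for full effect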
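LDH5 2 nM; NADH 0.06 mM, pyruvate 0.2 mM; 200 mM Tris pH 7.4, EDTA, Tween-20; 5 min RT. Detection: diaphorase 0.133 mg/mL + resazurin 37 µM, fluorescence ex540/em590 at 0 and 20 min; normalized to enzyme-free and DMSO wells.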
ClpP mod – qHTS Assay for Activators of ClpP; purified B. subtilis ClpP, FRET peptide cleavage, 20 min; Potency, µM (series often up to 57.5 µM), inactives show at the top dose activity change, negative = active; 340,000 tested, 1.9% active; AID 651965, 2013; active = well fitted falling curve with a large enough effect; inconclusive = small, poorly fitted or top-dose-only effect; inactive = no such curve, though single readings can be large or run the other way; also: potency is read from the fitted curve at half-maximal effect; the source files actives as falling curves though it sought activators and does not explain the sign; nearly all actives have a fitted effect of over 65% in size
Target sequence (P80244 whole entry, looked up): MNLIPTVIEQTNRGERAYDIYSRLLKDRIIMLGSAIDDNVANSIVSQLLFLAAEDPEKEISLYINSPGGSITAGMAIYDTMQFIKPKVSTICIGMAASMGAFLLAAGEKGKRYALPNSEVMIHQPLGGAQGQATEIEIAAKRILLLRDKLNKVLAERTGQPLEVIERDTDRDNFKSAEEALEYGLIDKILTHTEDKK
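Purified B. subtilis ClpP, 10 microg/mL final in Tris/HCl pH8 with KCl, BSA, glycerol and Tween-20, cleaved an Abz/nitrotyrosine-quenched decapeptide. Fluorescence (ex 320, em 430) was read at 0 and 20 min at room temperature. Delta was normalized to 5.8 microM ADEP and DMSO/no-enzyme controls.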
ASM inhibitor – inhibitors of human secretory acid sphingomyelinase; 340,000 tested, 0.006% active; placental ASM, HMU-PC fluorogenic substrate, 60 min; Potency, µM (top dose mostly 57.5 µM), for inactives: top-dose activity change, negative = inhibition, usual class: inhibitors; P17405; also: potency is read from the fitted curve at half-maximal effect
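Human placenta-derived ASM enzyme was preincubated with compound for 10 minutes at room temperature, then given fluorogenic substrate HMU-PC0 (9 uM final) for 60 minutes at 37 °C; a pH 10 stop preceded fluorescence reading at Ex 386/Em 447 nm.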
Numbers without * were called inactive; i = inactive; ? = inconclusive; · = not tested or not shown; ! = not confirmed by another sample; [ ] = another dose, or the depositor's remark. Shown is part of a subset that was picked to be rich in hits. Unless noted, calls follow the shape of the dose curve; as a rule, active = well fitted curve in the direction sought with a large enough effect; inconclusive = small, poorly fitted or top-dose-only effect, or another doubt; inactive = no such curve, though single readings can be large; an effect the other way counts as inactive or inconclusive.

SMILES	RGS4 inh	Mito fusion act	mIDH1 inhibitor	LDHA block	ClpP mod	ASM inhibitor
Cc1cccc(/C=C(/C(=O)N2CCCCC2)c2cccs2)c1	·	·	·	-1.0	·	·
COc1ccc(/C=C/C(=O)Nc2ccc(-n3nncc3-c3ccc(OC)c(OC)c3)cc2)cc1OC	-33.4%	-1.1%	2.5%	-8.5	25.1µM*	-11.0%
O=C(Nc1sc2c(c1C(=O)O)CCCCC2)c1cccs1	1.2%	20.6%	11.1%	-42.4*	-0.7%	11.0%
Cc1cccc(NC(=O)c2ccc3[nH]c(C)c(C)c3c2)c1C	·	·	·	7.4	·	·
O=C(CC1CCCCC1)Nc1cc(C(F)(F)F)ccc1Cl	·	·	·	4.9	·	·
COc1ccc2cc(S(=O)(=O)NC3CC(C)(C)NC(C)(C)C3)ccc2c1	36.5%	0.8%	3.4%	-0.8	28.2µM*	3.1%
O=C(Nc1ccc([N+](=O)[O-])cc1Cl)c1cc(Cl)ccc1O	?	18.2%	10.2%	-17.5	-22.1%	-2.6%
CC(=O)c1c(C)[nH]c(C(=O)COc2ccc3ccc(=O)oc3c2)c1C	?	19.4%	3.4%	-0.8	31.6µM*	486.2%
CCCCn1c(N)c(N(CC(C)C)C(=O)CCCc2nc3ccccc3s2)c(=O)[nH]c1=O	59.7%	-3.1%	0.1%	-10.3	7.08µM*	·
CCc1nnc(NC(=O)C2CCN(c3nccc(C)n3)CC2)s1	2.3%	-5.8%	0.9%	-4.3	31.6µM*	1.7%
Cc1ccc(C)c(C(NC(=O)c2cccc(Cl)c2)c2cccnc2)c1 (stereo not drawn)	·	·	·	-2.6	·	·
Cc1nn2c(C(F)(F)F)cc(-c3ccc(OC(C)C)cc3)nc2c1C#N	3.7%	·	-1.9%	-3.9	5.01µM*	·
COc1ccc(-c2nc3ccccc3[nH]2)cc1	-10.1%	-10.6%	11.9%	-10.9	25.1µM*	-0.1%
Cc1cc(SCC(=O)N(CCC#N)c2ccccc2)nc2ccccc12	·	·	·	10.0	·	·
O=C(c1cccc(S(=O)(=O)N2CCOCC2)c1)N1CCCC(C(F)(F)F)C1 (stereo not drawn)	3.6%	-1.0%	9.4%	-1.3	0.1%	6.5%
COCCNC(=O)Cc1nc(-c2cccs2)oc1C	·	·	·	4.7	·	·
COc1ccc(S(=O)(=O)N(C)c2ccc(C(=O)Nc3ccccc3C(=O)N3CCOCC3)cc2)cc1	-16.1%	-1.5%	3.4%	-10.0	-0.7%	-0.9%
N#Cc1ccc(/C=C/C(=O)c2ccc(N3CCOCC3)cc2)cc1	·	·	·	-2.3	·	·
Cc1cccc(/C=N/n2c(-c3cc(-c4ccccc4)n[nH]3)n[nH]c2=S)c1	-52.2%	6.7%	?	-7.8	25.1µM*	-18.7%
COCCNC(=O)CSCc1nc(-c2ccc(OC)c(OC)c2)oc1C	·	·	·	-2.9	·	·
Cc1sc(N)c(C#N)c1-c1ccc(CC(C)C)cc1	·	·	·	9.2	·	·
COc1cccc(CN(C)C(=O)C2CC(=O)N(c3ccc4c(c3)OCCO4)C2)c1 (stereo not drawn)	22.6%	-1.3%	1.3%	-1.1	14.1µM*	-0.3%
Cc1cc2c(c(SCC(N)=O)n1)C(=O)OC2	-11.7%	-0.8%	-8.8%	-6.4	-1.2%	-9.6%
CC(C)(C)OC(=O)COc1ccc2c(=O)c(Oc3ccccc3Br)coc2c1	·	·	·	1.8	·	·
CCOC(=O)c1c(NC(=O)C2COc3ccccc3O2)sc2c1CCN(Cc1ccccc1)C2 (stereo not drawn)	-21.4%	10.6%	5.1%	-9.7	25.1µM*	-10.0%
SMILES	RGS4 inh	Mito fusion act	mIDH1 inhibitor	LDHA block	ClpP mod	ASM inhibitor
O=C(CSc1nc(=O)n2cc(Cl)ccc2n1)NCCc1ccccc1	-30.8%	-6.2%	0.2%	-3.7	-10.4%	0.8%
COc1ccc(-n2nc3ccc(NS(C)(=O)=O)cc3n2)cc1Cl	-5.9%[11.4 µM]	-1.4%	9.2%	-0.2	28.2µM*	i
Cc1ccc(Cl)cc1N1CCN(C(=O)CSc2ccsc2[N+](=O)[O-])CC1	-26.4%	4.9%	2.6%	-3.7	28.2µM*	-6.6%
O=C(NCCC(=O)N1CCN(c2ncccn2)CC1)c1ccc(Br)cc1	·	·	·	-31.6*	·	·
CC1(C)Cc2c(C#N)c(NCCc3ccccc3)nc(-c3ccco3)c2CO1	?	0.9%	1.6%	-1.9	28.2µM*	i
Cc1ccc(S(=O)(=O)NCC(=O)OCC(=O)Nc2cccc(S(=O)(=O)NC3=NCCCCC3)c2)cc1	19.7%	7.7%	2.4%	-3.0	25.1µM*	-5.0%
Cc1ccc(-c2cnc(-c3ccccc3C(=O)NC(C)C)o2)cc1	·	·	·	-0.1	·	·
Cc1cccc(Cn2c(-c3cccc(Br)c3)nc3ccccc32)c1	9.8%	·	-3.9%	2.7	31.6µM*	·
Cc1c(C)n(Cc2ccccc2)c2ccc(C(=O)NCC(C)c3ccccc3)cc12 (stereo not drawn)	-12.6%	·	-7.6%	-8.3	20µM*	·
CC1=C(C(=O)Nc2ccccc2)C(c2ccc(Cl)cc2)n2c(s/c(=C/c3cccc(OCC(=O)O)c3)c2=O)=N1 (stereo not drawn)	?	-1.4%	6.0%	-5.1	·	25.1µM*
Cc1ccc2cc(C(c3nnnn3C3CCCC3)N(Cc3ccccc3)Cc3ccco3)c(=O)[nH]c2c1 (stereo not drawn)	-11.2%	1.3%	-7.2%	-7.2	22.4µM*	-3.5%
Cc1ccc(S(=O)(=O)/N=C(/c2ccc(F)cc2)N2CCCC2)cc1	2.8%	-0.7%	-2.9%	-12.8	0.7%	4.2%
Cc1ccc2[nH]c3c(=O)n(Cc4ccncc4)cnc3c2c1	-16.0%	-0.6%	0.8%	-2.6	14.1µM*	0.4%
COc1ccccc1CC(=O)NC1CC(C)(C)NC(C)(C)C1	-6.0%	-1.5%	1.6%	-2.8	28.2µM*	4.1%
CCOc1ncccc1C(=O)Nc1cc(S(=O)(=O)N2CCCCC2)ccc1Cl	?	0.4%	5.8%	-9.4	31.6µM*	8.3%
O=C(O)CSc1nc2ccc(Cl)cc2[nH]1	-23.0%	3.1%	2.1%	-6.9	25.1µM*	8.8%
CC1CC(C(F)(F)F)n2nc(C(=O)O)cc2N1 (stereo not drawn)	-0.2%	-0.1%	9.4%	0.7	1.2%	-0.3%
CCOC(=O)CNC(=O)CSc1nc2nc(C)c(Br)cc2[nH]1	-23.3%	7.6%	3.0%	2.5	-0.9%	4.8%
CSc1ccc(/C=C(/NC(=O)c2ccco2)C(=O)N2CCCCC2)cc1	-13.8%	8.2%	-2.4%	-0.6	1.5%	3.2%
CC(C)(C)C(=O)Nc1ccc(NC(=O)c2ccc3nc[nH]c3c2)cc1	·	·	·	12.7	·	·
CC(Sc1cccc2cccc(C(=O)O)c12)C(=O)O (stereo not drawn)	15.4%	10.7%	0.3%	3.3	14.1µM*	0.2%
COc1ccc(/C=C/c2nc3cc(-c4ccccc4)ccc3o2)cc1O	5.7%	0.6%	-0.8%	-1.6	12.6µM*	·

Screening results (PubChem)
